The supplement of paper PMC11732987, “Enantioselective OTUD7B fragment discovery through chemoproteomics screening and high-throughput optimisation” (Communications Chemistry, 2025)

Legend:
Assay in all cases: log2 ratio of Biotin-Ahx-Ub-VS probe labelling (fragment/DMSO); higher = less target engagement (more negative = stronger competition), active = hit call of the paper (q ≤ 0.05, log2 ratio ≤ -1)
Conditions in all cases: compound concentration: 200 uM; treatment time: 3 h
[1] = molecular target: T1, USP19 (UniProt O94966)
T1 sequence (whole entry): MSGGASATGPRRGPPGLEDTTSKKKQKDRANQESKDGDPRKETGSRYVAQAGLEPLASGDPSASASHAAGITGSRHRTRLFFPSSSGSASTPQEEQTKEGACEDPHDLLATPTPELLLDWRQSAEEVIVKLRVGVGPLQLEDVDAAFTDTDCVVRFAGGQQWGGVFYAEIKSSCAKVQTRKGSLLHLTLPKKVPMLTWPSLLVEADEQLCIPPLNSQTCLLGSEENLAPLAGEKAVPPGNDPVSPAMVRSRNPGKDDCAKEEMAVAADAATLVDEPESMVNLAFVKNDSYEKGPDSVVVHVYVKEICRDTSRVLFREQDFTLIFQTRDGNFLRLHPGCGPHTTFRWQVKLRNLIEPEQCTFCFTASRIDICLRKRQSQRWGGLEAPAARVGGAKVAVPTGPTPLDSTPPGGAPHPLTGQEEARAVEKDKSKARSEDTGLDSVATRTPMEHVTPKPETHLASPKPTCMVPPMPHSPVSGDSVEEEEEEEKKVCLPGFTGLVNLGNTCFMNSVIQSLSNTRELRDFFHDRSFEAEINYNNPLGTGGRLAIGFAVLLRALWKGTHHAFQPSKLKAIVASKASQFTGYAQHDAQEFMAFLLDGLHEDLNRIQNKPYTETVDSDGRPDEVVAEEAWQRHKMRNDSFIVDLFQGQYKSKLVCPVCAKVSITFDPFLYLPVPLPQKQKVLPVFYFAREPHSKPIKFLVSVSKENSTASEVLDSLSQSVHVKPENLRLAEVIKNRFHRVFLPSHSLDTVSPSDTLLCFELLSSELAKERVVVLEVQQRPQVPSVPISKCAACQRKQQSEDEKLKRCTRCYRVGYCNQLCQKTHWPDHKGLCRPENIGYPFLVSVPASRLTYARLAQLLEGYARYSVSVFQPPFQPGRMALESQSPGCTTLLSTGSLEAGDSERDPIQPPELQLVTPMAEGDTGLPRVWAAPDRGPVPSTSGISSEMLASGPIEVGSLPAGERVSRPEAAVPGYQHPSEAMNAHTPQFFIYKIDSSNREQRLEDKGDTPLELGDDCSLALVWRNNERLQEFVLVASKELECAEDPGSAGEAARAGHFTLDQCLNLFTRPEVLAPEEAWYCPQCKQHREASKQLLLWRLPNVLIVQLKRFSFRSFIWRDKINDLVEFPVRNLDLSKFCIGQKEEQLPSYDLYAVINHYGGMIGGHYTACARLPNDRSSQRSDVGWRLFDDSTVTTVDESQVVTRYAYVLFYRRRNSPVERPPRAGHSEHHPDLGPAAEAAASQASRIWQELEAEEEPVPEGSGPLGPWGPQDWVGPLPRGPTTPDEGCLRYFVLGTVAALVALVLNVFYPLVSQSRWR
Method in brief: (§1)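 Average log2 ratios of fragment over vehicle were obtained by unpaired t-test from global-median-normalised Spectronaut label-free quantities. Proteins with ≥2 unique peptides were included. HEK293T lysate (495 µg per sample) was treated in triplicate with fragment at 200 µM or vehicle for 3 h, then with Biotin-Ahx-Ub-VS at 0.5 µM final for 1 h, and labelled DUBs were NeutrAvidin-enriched and run by diaPASEF LC-MS/MS.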

[2] = molecular target: T2, USP22 (UniProt Q9UPT9)
T2 sequence (whole entry): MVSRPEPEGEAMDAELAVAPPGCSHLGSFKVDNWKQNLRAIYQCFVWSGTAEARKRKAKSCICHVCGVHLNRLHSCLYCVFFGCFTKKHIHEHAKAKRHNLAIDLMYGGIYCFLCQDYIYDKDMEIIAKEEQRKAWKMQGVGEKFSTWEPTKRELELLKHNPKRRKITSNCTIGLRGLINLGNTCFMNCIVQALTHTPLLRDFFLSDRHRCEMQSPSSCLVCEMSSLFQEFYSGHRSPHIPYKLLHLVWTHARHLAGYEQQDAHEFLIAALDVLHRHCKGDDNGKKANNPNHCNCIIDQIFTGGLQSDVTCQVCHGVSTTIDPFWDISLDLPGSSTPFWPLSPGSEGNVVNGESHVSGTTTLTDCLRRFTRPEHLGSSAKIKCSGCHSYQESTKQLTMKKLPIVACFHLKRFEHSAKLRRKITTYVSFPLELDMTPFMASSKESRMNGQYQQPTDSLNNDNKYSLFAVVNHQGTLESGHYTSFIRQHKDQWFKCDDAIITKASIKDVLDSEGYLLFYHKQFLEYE
Method in brief: as §1

[3] = molecular target: USP24 (UniProt Q9UPU5)
Method in brief: as §1

[4] = molecular target: T3, USP25 (UniProt Q9UHP3)
T3 sequence (whole entry): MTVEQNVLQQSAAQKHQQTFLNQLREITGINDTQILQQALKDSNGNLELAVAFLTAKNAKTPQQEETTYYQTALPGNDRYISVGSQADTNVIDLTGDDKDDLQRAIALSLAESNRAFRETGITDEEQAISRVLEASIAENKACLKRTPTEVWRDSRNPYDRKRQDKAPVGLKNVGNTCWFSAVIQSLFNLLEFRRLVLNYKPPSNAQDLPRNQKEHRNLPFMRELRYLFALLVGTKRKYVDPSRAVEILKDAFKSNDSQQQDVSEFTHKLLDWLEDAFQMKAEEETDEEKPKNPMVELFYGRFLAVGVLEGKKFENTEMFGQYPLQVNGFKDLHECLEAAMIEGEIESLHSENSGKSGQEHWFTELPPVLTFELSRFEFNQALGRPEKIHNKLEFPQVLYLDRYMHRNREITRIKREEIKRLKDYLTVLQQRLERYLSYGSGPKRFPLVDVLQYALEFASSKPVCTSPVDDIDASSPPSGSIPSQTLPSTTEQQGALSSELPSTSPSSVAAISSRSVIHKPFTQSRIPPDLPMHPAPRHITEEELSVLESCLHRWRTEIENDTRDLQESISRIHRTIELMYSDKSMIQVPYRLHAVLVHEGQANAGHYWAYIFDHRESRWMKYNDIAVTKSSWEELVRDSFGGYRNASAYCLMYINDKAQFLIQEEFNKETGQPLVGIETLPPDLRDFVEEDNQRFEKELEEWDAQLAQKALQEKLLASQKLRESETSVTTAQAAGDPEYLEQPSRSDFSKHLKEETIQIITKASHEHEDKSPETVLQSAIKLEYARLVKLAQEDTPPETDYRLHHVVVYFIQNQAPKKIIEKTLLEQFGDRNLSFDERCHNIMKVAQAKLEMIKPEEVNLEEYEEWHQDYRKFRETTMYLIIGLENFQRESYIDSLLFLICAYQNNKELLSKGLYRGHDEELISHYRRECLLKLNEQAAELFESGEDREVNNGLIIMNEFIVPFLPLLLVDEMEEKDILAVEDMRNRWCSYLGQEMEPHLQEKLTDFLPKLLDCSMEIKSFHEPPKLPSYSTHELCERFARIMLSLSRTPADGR
Method in brief: as §1

[5] = molecular target: T4, USP28 (UniProt Q96RU2)
T4 sequence (whole entry): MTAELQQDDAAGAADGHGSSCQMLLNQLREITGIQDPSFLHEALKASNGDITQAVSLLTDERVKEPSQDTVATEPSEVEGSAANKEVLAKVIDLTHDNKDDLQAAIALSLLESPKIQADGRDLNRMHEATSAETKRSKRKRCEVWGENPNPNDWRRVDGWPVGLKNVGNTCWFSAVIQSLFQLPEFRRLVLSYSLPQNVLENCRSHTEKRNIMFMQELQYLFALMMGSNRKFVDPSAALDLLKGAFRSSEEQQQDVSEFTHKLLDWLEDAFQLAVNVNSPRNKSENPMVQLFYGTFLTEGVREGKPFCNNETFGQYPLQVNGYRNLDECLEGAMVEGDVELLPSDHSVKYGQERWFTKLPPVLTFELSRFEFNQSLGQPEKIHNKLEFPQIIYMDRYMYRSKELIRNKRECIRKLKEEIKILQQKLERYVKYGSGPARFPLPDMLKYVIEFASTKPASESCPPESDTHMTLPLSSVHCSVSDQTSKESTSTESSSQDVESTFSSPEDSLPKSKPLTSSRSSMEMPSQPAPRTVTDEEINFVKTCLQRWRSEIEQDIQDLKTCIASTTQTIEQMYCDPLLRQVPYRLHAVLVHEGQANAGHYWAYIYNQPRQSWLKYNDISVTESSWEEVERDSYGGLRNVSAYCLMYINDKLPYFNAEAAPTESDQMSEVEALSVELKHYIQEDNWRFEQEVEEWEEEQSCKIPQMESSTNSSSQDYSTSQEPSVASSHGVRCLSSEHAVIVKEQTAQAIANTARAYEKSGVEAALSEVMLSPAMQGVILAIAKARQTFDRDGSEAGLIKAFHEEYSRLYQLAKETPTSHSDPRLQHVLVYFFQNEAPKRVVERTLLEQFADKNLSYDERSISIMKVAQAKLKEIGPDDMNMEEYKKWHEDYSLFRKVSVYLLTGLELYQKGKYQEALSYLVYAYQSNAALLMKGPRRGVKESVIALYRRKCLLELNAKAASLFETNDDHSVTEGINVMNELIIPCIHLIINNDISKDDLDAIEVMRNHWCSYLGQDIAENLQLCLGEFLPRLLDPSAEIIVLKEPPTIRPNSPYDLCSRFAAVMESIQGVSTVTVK
Method in brief: as §1

Measured: log2 ratio of Biotin-Ahx-Ub-VS probe labelling

Sequence of USP24 (Q9UPU5 whole entry): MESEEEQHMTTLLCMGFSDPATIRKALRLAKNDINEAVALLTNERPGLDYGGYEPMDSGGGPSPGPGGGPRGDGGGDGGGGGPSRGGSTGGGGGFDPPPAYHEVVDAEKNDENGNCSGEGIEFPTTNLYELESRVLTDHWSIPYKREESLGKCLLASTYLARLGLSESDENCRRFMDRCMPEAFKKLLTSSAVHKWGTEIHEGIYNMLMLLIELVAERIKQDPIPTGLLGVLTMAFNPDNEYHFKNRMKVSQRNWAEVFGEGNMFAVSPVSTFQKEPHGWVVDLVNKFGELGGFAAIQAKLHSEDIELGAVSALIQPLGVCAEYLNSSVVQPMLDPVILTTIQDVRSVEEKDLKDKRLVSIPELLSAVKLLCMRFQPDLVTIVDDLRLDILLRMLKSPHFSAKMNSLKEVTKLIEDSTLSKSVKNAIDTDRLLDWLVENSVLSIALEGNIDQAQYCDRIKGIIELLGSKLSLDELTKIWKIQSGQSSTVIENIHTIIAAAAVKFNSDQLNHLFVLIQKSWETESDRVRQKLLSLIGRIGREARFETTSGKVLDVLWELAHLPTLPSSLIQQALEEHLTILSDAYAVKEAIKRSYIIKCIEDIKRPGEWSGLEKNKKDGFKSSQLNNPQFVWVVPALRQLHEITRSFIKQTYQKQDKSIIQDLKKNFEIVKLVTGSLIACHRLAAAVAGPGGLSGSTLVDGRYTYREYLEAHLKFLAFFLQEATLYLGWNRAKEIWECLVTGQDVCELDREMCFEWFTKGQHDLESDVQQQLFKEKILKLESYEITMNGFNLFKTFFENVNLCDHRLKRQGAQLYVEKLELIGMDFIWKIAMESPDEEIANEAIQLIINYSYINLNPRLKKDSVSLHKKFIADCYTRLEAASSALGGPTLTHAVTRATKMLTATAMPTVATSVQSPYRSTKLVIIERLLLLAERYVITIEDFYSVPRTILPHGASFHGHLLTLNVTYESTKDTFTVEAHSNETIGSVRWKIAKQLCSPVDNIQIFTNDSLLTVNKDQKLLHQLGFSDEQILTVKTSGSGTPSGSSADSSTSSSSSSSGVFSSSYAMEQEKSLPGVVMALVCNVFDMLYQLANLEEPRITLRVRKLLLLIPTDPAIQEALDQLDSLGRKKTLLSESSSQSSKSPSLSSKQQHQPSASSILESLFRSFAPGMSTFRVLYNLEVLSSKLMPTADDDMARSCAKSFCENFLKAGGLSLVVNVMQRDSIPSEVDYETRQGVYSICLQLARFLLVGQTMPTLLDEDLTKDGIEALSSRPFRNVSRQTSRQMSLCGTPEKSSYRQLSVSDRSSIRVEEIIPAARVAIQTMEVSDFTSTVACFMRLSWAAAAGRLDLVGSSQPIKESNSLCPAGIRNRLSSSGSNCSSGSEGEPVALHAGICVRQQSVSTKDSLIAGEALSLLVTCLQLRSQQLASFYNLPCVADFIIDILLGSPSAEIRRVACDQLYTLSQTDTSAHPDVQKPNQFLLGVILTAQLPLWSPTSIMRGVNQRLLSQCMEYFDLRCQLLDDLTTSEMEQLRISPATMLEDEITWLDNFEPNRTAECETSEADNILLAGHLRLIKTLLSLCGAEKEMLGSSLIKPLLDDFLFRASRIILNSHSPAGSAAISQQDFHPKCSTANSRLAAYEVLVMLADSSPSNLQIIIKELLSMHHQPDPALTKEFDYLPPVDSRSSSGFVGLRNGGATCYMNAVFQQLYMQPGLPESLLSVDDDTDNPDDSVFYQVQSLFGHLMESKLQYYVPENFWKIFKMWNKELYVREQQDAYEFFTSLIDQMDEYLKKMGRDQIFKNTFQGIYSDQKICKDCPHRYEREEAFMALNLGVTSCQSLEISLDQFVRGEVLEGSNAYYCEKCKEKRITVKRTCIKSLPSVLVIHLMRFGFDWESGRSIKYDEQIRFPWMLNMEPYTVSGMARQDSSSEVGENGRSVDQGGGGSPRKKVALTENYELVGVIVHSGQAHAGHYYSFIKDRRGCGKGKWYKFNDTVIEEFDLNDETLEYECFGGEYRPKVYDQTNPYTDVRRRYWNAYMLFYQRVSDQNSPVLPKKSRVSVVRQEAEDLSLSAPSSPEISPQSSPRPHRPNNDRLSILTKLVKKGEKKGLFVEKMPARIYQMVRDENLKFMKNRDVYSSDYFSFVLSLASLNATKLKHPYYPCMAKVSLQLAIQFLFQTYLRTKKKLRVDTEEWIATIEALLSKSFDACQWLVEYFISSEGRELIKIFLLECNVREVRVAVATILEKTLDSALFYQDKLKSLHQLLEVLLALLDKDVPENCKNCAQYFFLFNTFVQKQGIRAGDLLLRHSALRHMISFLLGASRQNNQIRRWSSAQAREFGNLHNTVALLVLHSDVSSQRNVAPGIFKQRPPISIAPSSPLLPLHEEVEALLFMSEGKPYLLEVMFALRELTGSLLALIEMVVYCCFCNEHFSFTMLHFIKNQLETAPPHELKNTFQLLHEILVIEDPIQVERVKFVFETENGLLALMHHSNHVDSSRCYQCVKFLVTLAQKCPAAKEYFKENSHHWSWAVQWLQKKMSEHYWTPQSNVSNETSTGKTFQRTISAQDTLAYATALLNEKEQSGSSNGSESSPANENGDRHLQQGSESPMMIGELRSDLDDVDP

O=C(CCl)NCC(=O)N1CCCC1
inactive: [1] 0.114 | [2] -0.00438 | [3] -0.074 | [4] 0.037 | [5] -0.302
